From publication PMC7862700, “An all-to-all approach to the identification of sequence-specific readers for epigenetic DNA modifications on cytosine” come the findings set out here.

Common to all, as to experiment: DAPPL (digital affinity profiling via proximity ligation, sequencing); 10 mM Tris-HCl pH 7.5, 50 mM NaCl, 1 mM DTT, 4% glycerol, room temperature, 30 min; GST-TFs on glutathione beads, 16-mer random dsDNA library, 0.1% formaldehyde crosslink after washing; high values mean tight binding
Common to all, as to details: protein: recombinant; tags: N-terminal GST; dsDNA, one strand shown

Assay [1] addresses T1, FLI1 (Homo sapiens, UniProt Q01543 1-452).
T1 sequence: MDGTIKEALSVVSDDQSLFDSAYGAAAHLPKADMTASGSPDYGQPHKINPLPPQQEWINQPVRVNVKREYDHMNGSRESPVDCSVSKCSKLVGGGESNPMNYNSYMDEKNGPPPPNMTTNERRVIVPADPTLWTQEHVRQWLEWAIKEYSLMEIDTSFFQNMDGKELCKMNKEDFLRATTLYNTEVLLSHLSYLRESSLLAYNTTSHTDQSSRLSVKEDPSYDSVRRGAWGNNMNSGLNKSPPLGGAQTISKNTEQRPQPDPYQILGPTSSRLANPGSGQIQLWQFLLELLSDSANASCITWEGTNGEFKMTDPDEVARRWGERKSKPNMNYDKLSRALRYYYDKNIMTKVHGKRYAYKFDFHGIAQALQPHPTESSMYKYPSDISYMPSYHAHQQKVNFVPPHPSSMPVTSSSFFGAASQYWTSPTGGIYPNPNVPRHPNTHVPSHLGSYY
The essentials:
(§1)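 Each value of binding signal is a hexamer's read frequency for a factor divided by the same hexamer's frequency in the tag-only sample. Barcoded, bead-captured GST fusions of human transcription factors made in yeast were pooled with that sample and incubated with 200 nmole of a random double-stranded 16-mer DNA library in Tris/NaCl/DTT/glycerol buffer at room temperature for 30 min. Washing, 0.1% formaldehyde crosslinking, proximity ligation, PCR and Illumina NextSeq500 sequencing followed.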

The target in assay [2] is T2, ELK1 (Homo sapiens, UniProt P19419 1-428).
T2 sequence: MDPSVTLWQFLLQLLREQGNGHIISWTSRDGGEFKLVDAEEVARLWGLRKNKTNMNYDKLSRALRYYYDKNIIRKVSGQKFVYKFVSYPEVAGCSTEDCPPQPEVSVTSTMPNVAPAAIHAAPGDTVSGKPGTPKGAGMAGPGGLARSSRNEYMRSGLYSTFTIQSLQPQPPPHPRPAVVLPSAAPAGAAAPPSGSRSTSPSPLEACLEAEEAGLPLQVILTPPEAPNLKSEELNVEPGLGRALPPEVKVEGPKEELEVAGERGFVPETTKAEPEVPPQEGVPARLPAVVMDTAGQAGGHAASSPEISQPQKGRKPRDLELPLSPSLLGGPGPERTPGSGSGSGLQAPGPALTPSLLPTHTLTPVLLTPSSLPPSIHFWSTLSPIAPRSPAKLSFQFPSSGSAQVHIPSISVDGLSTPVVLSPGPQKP
The procedure, abridged: as §1

The target in assay [3] is T3, GABPA (Homo sapiens, UniProt Q06546 1-454).
T3 sequence: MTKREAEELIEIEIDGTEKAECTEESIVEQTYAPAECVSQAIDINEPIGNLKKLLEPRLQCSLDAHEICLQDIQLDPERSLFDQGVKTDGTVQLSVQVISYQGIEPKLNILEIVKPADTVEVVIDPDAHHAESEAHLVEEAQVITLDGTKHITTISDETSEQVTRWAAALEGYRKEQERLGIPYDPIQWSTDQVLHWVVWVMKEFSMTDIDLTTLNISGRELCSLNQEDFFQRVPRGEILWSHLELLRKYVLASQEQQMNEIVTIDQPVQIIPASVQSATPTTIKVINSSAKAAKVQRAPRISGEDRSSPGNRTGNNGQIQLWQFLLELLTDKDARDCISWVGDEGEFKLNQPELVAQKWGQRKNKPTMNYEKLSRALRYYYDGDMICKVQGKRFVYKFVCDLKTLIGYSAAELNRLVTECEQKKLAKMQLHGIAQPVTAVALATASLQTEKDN
The procedure, abridged: as §1

For assay [4], the target named is T4, ERG (Homo sapiens, UniProt P11308 1-479).
T4 sequence: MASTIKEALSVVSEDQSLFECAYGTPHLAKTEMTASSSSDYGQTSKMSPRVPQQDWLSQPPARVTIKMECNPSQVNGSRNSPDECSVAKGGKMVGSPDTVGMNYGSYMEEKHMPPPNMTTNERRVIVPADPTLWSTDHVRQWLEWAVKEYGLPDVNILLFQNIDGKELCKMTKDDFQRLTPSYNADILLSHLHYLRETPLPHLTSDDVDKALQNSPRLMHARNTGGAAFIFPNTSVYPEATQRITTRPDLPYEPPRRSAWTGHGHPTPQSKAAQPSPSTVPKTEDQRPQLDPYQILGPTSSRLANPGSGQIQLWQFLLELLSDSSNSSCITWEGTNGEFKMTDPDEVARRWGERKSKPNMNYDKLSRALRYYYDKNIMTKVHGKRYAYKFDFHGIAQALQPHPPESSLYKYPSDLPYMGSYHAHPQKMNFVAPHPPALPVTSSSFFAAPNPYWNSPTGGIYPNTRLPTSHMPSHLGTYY
The essentials:
as §1

The target in assay [5] is ELF1 (Homo sapiens, UniProt P32519 1-619). The procedure, abridged:
as §1

Assay [6] has as its target T5, EHF (Homo sapiens, UniProt Q9NZC4 1-300).
T5 sequence: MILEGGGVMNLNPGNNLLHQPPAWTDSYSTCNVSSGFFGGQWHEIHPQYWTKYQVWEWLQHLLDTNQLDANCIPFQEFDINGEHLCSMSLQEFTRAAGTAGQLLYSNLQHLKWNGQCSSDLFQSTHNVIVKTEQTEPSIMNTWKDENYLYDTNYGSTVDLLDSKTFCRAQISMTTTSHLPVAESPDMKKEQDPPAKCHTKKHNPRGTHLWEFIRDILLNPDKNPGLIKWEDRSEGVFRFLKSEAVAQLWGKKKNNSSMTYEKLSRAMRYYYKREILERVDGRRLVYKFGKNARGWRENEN
The procedure, abridged:
as §1

The target of assay [7] is SPI1 (Homo sapiens, UniProt P17947 1-270). The procedure, abridged:
as §1

Assay [8] deals with SPIB (Homo sapiens, UniProt Q01892 1-262). The procedure, abridged: as §1
Sequence of SPIB (Q01892 whole entry): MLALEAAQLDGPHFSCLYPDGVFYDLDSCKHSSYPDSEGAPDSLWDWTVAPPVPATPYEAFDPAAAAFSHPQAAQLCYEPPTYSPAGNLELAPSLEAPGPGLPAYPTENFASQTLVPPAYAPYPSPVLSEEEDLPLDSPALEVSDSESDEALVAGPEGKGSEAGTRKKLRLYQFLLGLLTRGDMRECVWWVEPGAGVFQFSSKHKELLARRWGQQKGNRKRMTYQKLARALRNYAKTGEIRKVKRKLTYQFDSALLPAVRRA
Assay [9] addresses T6, ELK3 (Homo sapiens, UniProt P41970 1-407).
T6 sequence: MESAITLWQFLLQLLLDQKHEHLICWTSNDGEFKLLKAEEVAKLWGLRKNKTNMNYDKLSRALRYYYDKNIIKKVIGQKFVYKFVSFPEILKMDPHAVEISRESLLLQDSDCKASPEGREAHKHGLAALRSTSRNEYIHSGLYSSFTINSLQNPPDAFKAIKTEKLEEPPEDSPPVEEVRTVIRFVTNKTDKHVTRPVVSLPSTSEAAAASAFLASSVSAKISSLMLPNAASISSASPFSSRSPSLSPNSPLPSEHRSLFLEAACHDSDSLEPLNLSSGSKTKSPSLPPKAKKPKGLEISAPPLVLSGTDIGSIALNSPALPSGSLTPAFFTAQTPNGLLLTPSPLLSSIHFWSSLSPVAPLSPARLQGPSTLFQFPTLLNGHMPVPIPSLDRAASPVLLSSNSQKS
The procedure, abridged: as §1

Sequence of ELF1 (P32519 whole entry): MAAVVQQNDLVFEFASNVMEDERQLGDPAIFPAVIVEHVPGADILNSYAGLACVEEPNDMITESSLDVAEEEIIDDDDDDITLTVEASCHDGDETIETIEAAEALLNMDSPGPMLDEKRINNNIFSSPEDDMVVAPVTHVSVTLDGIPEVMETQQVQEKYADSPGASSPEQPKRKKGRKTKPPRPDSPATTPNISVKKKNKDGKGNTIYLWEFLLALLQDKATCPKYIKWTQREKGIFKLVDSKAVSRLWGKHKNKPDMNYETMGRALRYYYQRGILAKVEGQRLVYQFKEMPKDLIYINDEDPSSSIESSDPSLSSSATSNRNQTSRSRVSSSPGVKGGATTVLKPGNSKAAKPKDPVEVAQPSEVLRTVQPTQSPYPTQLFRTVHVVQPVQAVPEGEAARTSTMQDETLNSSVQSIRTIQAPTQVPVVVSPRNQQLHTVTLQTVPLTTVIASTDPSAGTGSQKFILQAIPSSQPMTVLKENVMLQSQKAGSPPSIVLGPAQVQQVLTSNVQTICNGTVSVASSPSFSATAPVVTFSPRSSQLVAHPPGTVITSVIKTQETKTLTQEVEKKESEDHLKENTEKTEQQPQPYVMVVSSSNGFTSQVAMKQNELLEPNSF

Regarding TATTTG, the binding signal in [1] was 1.52 fold enrichment (6-mer frequency, TF over GST control); in [2], 1.41 fold enrichment (6-mer frequency, TF over GST control); in assay [3], 1.43 fold enrichment (6-mer frequency, TF over GST control); in [4], 1.47 fold enrichment (6-mer frequency, TF over GST control); in assay [5], 1.35 fold enrichment (6-mer frequency, TF over GST control); in assay [6], 1.45 fold enrichment (6-mer frequency, TF over GST control). The binding signal in assay [7] was 1.46 fold enrichment (6-mer frequency, TF over GST control); in [8] it was 1.46 fold enrichment (6-mer frequency, TF over GST control); in assay [9] it was 1.39 fold enrichment (6-mer frequency, TF over GST control).

For CCTATG, the binding signal is 1.14 fold enrichment (6-mer frequency, TF over GST control) in assay [1]; 1.31 fold enrichment (6-mer frequency, TF over GST control) in [2]; 1.31 fold enrichment (6-mer frequency, TF over GST control) in [3]; 1.14 fold enrichment (6-mer frequency, TF over GST control) in assay [4]; 1.27 fold enrichment (6-mer frequency, TF over GST control) in assay [5]; 1.14 fold enrichment (6-mer frequency, TF over GST control) in [6]. Besides, the binding signal in [7] is 1.21 fold enrichment (6-mer frequency, TF over GST control); in assay [8], 1.19 fold enrichment (6-mer frequency, TF over GST control); in assay [9], 1.18 fold enrichment (6-mer frequency, TF over GST control).

Consider CTCCCG, for which the binding signal in [1] is 1.61 fold enrichment (6-mer frequency, TF over GST control); in assay [2], 1.56 fold enrichment (6-mer frequency, TF over GST control); in assay [3] it was 1.62 fold enrichment (6-mer frequency, TF over GST control); in assay [4], 1.54 fold enrichment (6-mer frequency, TF over GST control); in [5], 1.57 fold enrichment (6-mer frequency, TF over GST control); in assay [6] it was 1.75 fold enrichment (6-mer frequency, TF over GST control). The binding signal is 1.45 fold enrichment (6-mer frequency, TF over GST control) in assay [7]; 1.62 fold enrichment (6-mer frequency, TF over GST control) in assay [8]; 1.58 fold enrichment (6-mer frequency, TF over GST control) in [9].

ACATTA: the binding signal is 1.17 fold enrichment (6-mer frequency, TF over GST control) in assay [1]; 1.16 fold enrichment (6-mer frequency, TF over GST control) in assay [2]; 1.17 fold enrichment (6-mer frequency, TF over GST control) in assay [3]; 1.08 fold enrichment (6-mer frequency, TF over GST control) in [4]; 1.19 fold enrichment (6-mer frequency, TF over GST control) in assay [5]; 1.17 fold enrichment (6-mer frequency, TF over GST control) in assay [6]. The binding signal in assay [7] was 1.06 fold enrichment (6-mer frequency, TF over GST control); in assay [8] it was 1.2 fold enrichment (6-mer frequency, TF over GST control); in assay [9], 1.08 fold enrichment (6-mer frequency, TF over GST control).

As to AACTAG, the binding signal in assay [1] was 1.06 fold enrichment (6-mer frequency, TF over GST control); in assay [2] it was 1.15 fold enrichment (6-mer frequency, TF over GST control); in [3] it was 1.22 fold enrichment (6-mer frequency, TF over GST control); in assay [4], 1.21 fold enrichment (6-mer frequency, TF over GST control); in [5], 1.16 fold enrichment (6-mer frequency, TF over GST control); in assay [6], 1.12 fold enrichment (6-mer frequency, TF over GST control). The binding signal is 1.11 fold enrichment (6-mer frequency, TF over GST control) in assay [7]; 1.07 fold enrichment (6-mer frequency, TF over GST control) in assay [8]; 1.11 fold enrichment (6-mer frequency, TF over GST control) in [9].

For the sequence CTCTAC, the binding signal in assay [1] was 1.51 fold enrichment (6-mer frequency, TF over GST control); in assay [2] it was 1.51 fold enrichment (6-mer frequency, TF over GST control); in assay [3] it was 1.56 fold enrichment (6-mer frequency, TF over GST control); in assay [4], 1.6 fold enrichment (6-mer frequency, TF over GST control); in assay [5], 1.59 fold enrichment (6-mer frequency, TF over GST control); in [6] it was 1.54 fold enrichment (6-mer frequency, TF over GST control). Further, the binding signal in assay [7] is 1.45 fold enrichment (6-mer frequency, TF over GST control); in [8], 1.63 fold enrichment (6-mer frequency, TF over GST control); in assay [9] it was 1.27 fold enrichment (6-mer frequency, TF over GST control).

For TTTTAC, the binding signal was 1.45 fold enrichment (6-mer frequency, TF over GST control) in assay [1]; 1.27 fold enrichment (6-mer frequency, TF over GST control) in [2]; 1.33 fold enrichment (6-mer frequency, TF over GST control) in assay [3]; 1.3 fold enrichment (6-mer frequency, TF over GST control) in assay [4]; 1.39 fold enrichment (6-mer frequency, TF over GST control) in [5]; 1.45 fold enrichment (6-mer frequency, TF over GST control) in assay [6]. The binding signal in assay [7] was 1.37 fold enrichment (6-mer frequency, TF over GST control); in [8], 1.4 fold enrichment (6-mer frequency, TF over GST control); in assay [9] it was 1.39 fold enrichment (6-mer frequency, TF over GST control).

In the case of AATGAT, the binding signal was 1.08 fold enrichment (6-mer frequency, TF over GST control) in [1]; 1.22 fold enrichment (6-mer frequency, TF over GST control) in assay [2]; 1.15 fold enrichment (6-mer frequency, TF over GST control) in assay [3]; 1.14 fold enrichment (6-mer frequency, TF over GST control) in assay [4]; 1.19 fold enrichment (6-mer frequency, TF over GST control) in assay [5]; 1.2 fold enrichment (6-mer frequency, TF over GST control) in assay [6]. For the same sequence, the binding signal in assay [7] was 1.16 fold enrichment (6-mer frequency, TF over GST control); in assay [8] it was 1.12 fold enrichment (6-mer frequency, TF over GST control); in assay [9], 1.19 fold enrichment (6-mer frequency, TF over GST control).
